The structures appear in SMILES notation. A number with no mark means an inactive call. For some of these results: Measured potencies and affinities stand elsewhere. Calls of active or inactive are those of the source. Unless noted, the rule behind the calls is not given here.

Experiment [1] in a line: antimalarial activity against Dd2 strain (AID 2302;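 active = growth inhibition above 50% at the single 2 µM test dose, taken to imply half-maximal potency below 2 µM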;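 note: 0% = DMSO untreated growth and 100% = chloroquine plus artemisinin killed control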). The following applies: P. falciparum Dd2 in RBCs, LDH growth readout, 72 h; at 2 µM; hits give high values.
Experiment [2] can be described thus: HepG2 cytotoxicity, primary screen, cytotoxicity control for P. falciparum antimalarial project, cell-based, ATP luminescence (AID 2303;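 active = inhibition above 50%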;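 note: 0% = DMSO wells and 100% = digitonin-killed cells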). The following applies: HepG2 viability, 24-48 h, at 10 µM, hits give high values.
Experiment [3] deals with L-lactate dehydrogenase (Plasmodium falciparum (isolate CDC / Honduras)) (UniProt Q27743). Briefly: PfLDH activity inhibition – cell lysate, 3D7 strain, counter-screen for P. falciparum growth inhibition project (AID 2304).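 Note: 0% = vehicle and 100% = reference inhibitor.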 As to conditions: P. falciparum 3D7 crude extract, LDH APAD/NBT absorbance; at 2 µM; hits give high values.
Experiment [4] in a line: inhibition of 3D7 malaria parasite growth – strain 3D7 (AID 2306).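 Note: 0% = DMSO wells and 100% = chloroquine plus artemisinin control wells.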 As to conditions: P. falciparum 3D7 erythrocytic growth, LDH absorbance, 72 h; at 2 µM; hits give high values.
Experiment [5] concerns the target Calcium-dependent protein kinase 1 (Plasmodium falciparum (isolate 3D7)) (UniProt P62344). Put plainly: PfCDPK1 kinase inhibitors, biochemical, TCAMS library (AID 1159585; cut-off not given, nearly all actives have IC50 up to about 0.98 µM;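 note: inhibitors leave more ATP so luminescence rises with inhibition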). The following applies: recombinant PfCDPK1, Kinase-Glo ATP depletion luminescence.
The target in experiment [6] is Plasmodium falciparum protein kinase 6 (PK6, PF3D7_1337100) (UniProt Q8IDW1). Briefly: PfPK6 kinase inhibitors, biochemical, TCAMS library (AID 1159586). As to conditions: recombinant PfPK6, Kinase-Glo ATP depletion luminescence.
For experiment [7], the target named is Protein kinase 7 (PK7), Plasmodium falciparum 3D7 (PF3D7_0213400) (UniProt Q7YTF7). Put plainly: inhibition of Plasmodium PK7 catalytic activity – biochemical, TCAMS antimalarial set, Kinase-Glo luminescence (AID 1159587). As to conditions: recombinant PfPK7, Kinase-Glo ATP depletion luminescence.
The target in experiment [8] is Calcium-dependent protein kinase 4 (Plasmodium falciparum (isolate 3D7)) (UniProt Q8IBS5). Briefly: PfCDPK4 kinase inhibitors, biochemical, TCAMS library (AID 1159588; cut-off not given, nearly all actives have IC50 up to about 0.91 µM). The following applies: recombinant PfCDPK4, Kinase-Glo ATP depletion luminescence.
Sequence of Calcium-dependent protein kinase 4 (Plasmodium falciparum (isolate 3D7)) (Q8IBS5 whole entry, looked up): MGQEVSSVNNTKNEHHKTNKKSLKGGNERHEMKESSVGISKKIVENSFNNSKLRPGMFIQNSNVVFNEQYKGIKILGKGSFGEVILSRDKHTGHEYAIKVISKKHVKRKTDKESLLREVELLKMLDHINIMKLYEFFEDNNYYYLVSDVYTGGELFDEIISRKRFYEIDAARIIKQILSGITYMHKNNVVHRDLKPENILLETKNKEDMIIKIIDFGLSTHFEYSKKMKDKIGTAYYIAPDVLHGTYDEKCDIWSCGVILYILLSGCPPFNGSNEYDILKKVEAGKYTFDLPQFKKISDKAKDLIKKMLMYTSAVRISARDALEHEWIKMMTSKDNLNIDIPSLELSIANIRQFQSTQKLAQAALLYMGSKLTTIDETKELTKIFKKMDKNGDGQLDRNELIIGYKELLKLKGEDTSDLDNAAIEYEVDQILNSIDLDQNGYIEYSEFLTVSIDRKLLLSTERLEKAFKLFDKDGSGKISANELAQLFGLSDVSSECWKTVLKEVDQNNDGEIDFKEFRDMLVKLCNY

Sequence of Plasmodium falciparum protein kinase 6 (PK6, PF3D7_1337100) (Q8IDW1 1-305): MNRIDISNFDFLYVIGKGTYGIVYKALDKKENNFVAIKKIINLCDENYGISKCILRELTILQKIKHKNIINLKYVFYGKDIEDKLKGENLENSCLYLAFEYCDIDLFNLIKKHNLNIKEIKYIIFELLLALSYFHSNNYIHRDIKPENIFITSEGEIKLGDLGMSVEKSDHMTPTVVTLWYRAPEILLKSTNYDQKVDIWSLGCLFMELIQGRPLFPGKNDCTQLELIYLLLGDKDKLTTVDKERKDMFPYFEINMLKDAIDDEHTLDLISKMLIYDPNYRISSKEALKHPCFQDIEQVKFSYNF
Sequence of L-lactate dehydrogenase (Plasmodium falciparum (isolate CDC / Honduras)) (Q27743 whole entry, looked up): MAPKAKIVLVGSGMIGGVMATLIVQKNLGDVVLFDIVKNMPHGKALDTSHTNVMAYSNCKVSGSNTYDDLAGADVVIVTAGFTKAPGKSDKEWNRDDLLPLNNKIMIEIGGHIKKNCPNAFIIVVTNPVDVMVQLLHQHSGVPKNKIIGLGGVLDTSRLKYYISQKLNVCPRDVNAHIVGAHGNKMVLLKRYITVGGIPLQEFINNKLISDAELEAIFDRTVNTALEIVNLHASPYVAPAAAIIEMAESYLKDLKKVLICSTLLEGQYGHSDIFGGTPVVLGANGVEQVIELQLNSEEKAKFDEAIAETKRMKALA
Sequence of Calcium-dependent protein kinase 1 (Plasmodium falciparum (isolate 3D7)) (P62344 whole entry, looked up): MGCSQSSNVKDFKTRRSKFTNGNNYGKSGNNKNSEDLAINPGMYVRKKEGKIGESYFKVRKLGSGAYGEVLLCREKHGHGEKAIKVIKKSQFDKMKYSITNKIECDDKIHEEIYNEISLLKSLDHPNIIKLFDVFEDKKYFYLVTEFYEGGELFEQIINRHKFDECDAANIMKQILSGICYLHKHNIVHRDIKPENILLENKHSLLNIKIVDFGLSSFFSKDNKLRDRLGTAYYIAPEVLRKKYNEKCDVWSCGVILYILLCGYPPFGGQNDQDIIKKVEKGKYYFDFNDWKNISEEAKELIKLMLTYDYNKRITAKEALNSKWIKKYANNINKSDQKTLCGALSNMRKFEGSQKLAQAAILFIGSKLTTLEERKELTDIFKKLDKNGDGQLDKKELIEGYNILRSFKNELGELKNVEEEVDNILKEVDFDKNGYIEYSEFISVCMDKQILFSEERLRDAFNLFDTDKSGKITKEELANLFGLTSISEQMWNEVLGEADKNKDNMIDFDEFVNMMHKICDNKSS
Sequence of Protein kinase 7 (PK7), Plasmodium falciparum 3D7 (PF3D7_0213400) (Q7YTF7 1-343): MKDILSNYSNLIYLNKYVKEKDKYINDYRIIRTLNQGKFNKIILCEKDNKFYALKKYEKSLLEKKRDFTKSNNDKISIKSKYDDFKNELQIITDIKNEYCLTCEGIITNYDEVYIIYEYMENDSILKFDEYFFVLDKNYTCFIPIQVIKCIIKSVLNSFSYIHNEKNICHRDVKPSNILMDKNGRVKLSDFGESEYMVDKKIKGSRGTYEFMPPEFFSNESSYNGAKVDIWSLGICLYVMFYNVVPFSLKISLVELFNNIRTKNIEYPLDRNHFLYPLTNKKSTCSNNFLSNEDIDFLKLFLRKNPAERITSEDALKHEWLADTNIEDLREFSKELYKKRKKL

Consider `Cc1cc2ncn(-c3nccc(NCc4ccc(F)c(C)c4)n3)c2cc1C`, for which the growth inhibition is 82% (active) in experiment [1] and 90% (active) in experiment [4]. Also, the inhibition in experiment [2] was 10%; in experiment [3], -3%. In addition, the result in experiment [5], in experiment [6], in experiment [7] and in experiment [8] was inactive.
As to `Cn1cc(CCNc2ccnc(N3CCC(c4ncc[nH]4)CC3)n2)c2ccccc21`, the growth inhibition was 5% in experiment [1] and 92% (active) in experiment [4]. In addition, the inhibition in experiment [2] is 12%; in experiment [3], 3%. Besides, the outcome in experiment [5], in experiment [6], in experiment [7] and in experiment [8] was inactive.
Consider `COc1nc(-n2ccc(=N)cc2)nc2ccccc12`, for which the growth inhibition is 45% in experiment [1] and 90% (active) in experiment [4]. Also, the figures for the inhibition in experiment [2] and in experiment [3] were 15% and 1%, respectively. Besides, the outcome in experiment [5], in experiment [6], in experiment [7] and in experiment [8] was inactive.
For `Cc1ccc(-c2cc(C(=O)Nc3ccc(S(=O)(=O)N4CCCCC4C)cc3)[nH]n2)c(O)c1` (stereo not given), the growth inhibition is 99% (active) in experiment [1] and 100% (active) in experiment [4]. Besides, the values for the inhibition in experiment [2] and in experiment [3] were 37% and 0%, respectively. Further, the result in experiment [5], in experiment [6], in experiment [7] and in experiment [8] was inactive.
For the compound `CCN(CC)CCCNCc1ccc(-c2ccc(C(F)(F)F)cc2)cc1`, the growth inhibition in experiment [1] is 35%; in experiment [4], 95% (active). Besides, the inhibition in experiment [2] is 53% (active); in experiment [3] it was -4%. For the same compound, the result in experiment [5], in experiment [6], in experiment [7] and in experiment [8] was inactive.
With `N#Cc1cccc(CNC(=O)c2cccc(Nc3ccnc4ccc(F)cc34)c2)c1`, the growth inhibition in experiment [1] was 26%; in experiment [4] it was 87% (active). The inhibition in experiment [2] was -1%; in experiment [3], 0%. Besides, the outcome in experiment [5], in experiment [6], in experiment [7] and in experiment [8] was inactive.
Turning to `Cc1ccn2cc(-c3ccc(NC(=O)c4ccc(Br)o4)cc3)nc2c1`, the results for the growth inhibition in experiment [1] and in experiment [4] were 41% and 98% (active), respectively. Further, the inhibition in experiment [2] was 100% (active); in experiment [3], -3%. Besides, the outcome in experiment [5], in experiment [6], in experiment [7] and in experiment [8] was inactive.
As to `CC(O)C1CCCCN1C(=O)c1ccc(-c2cccc(-c3nc4ccc(F)cc4[nH]3)c2)cc1` (stereo not given), the results for the growth inhibition in experiment [1] and in experiment [4] were 97% (active) and 100% (active), respectively. Besides, the figures for the inhibition in experiment [2] and in experiment [3] were 30% and -6%, respectively. Moreover, the outcome in experiment [5], in experiment [6], in experiment [7] and in experiment [8] was inactive.
Consider `Cc1cccc2[nH]c(-c3ccc(-c4ccc(CNCCNC(=O)c5ccnn5C)cc4)cc3)nc12`, for which the results for the growth inhibition in experiment [1] and in experiment [4] were 98% (active) and 102% (active), respectively. Also, the inhibition in experiment [2] is 29%; in experiment [3], -2%. Moreover, the result in experiment [5], in experiment [6], in experiment [7] and in experiment [8] was inactive.
With `Cc1[nH]c2c(NCc3ccc(F)cc3)nccc2c1C`, the growth inhibition was -3% in experiment [1] and 83% (active) in experiment [4]. Moreover, the inhibition in experiment [2] is 63% (active); in experiment [3], -3%. In addition, the outcome in experiment [5], in experiment [6], in experiment [7] and in experiment [8] was inactive.
As to `O=C(O[C@@H]1CN[C@H](C#Cc2cc3c(Nc4ccc5c(cnn5Cc5ccccc5)c4)ncnc3s2)C1)N1CCCC1`, the figures for the growth inhibition in experiment [1] and in experiment [4] were 87% (active) and 99% (active), respectively. Besides, the figures for the inhibition in experiment [2] and in experiment [3] were 8% and -1%, respectively. The result in experiment [5], in experiment [6], in experiment [7] and in experiment [8] was inactive.
As to `Fc1ccc2nc(-c3ccc(-c4ccc(CNCCc5ccncc5)cc4)cc3)[nH]c2c1`, the growth inhibition in experiment [1] was 97% (active); in experiment [4] it was 100% (active). Besides, the results for the inhibition in experiment [2] and in experiment [3] were 23% and 0%, respectively. Besides, the result in experiment [5], in experiment [6], in experiment [7] and in experiment [8] was inactive.
For the compound `Cc1ccc(NC(=O)c2ccc(CN3CCCN(CCC(C)C)CC3)cc2)cc1C`, the figures for the growth inhibition in experiment [1] and in experiment [4] were 17% and 92% (active), respectively. For the same compound, the figures for the inhibition in experiment [2] and in experiment [3] were 25% and 3%, respectively. In addition, the outcome in experiment [5], in experiment [6], in experiment [7] and in experiment [8] was inactive.
Turning to `Cc1cc(NC(=O)c2cccs2)ccc1OC1CCN(Cc2ccc(C#N)cc2)CC1`, the growth inhibition in experiment [1] was 92% (active); in experiment [4] it was 94% (active). Moreover, the inhibition in experiment [2] is 34%; in experiment [3], 4%. The result in experiment [5], in experiment [6], in experiment [7] and in experiment [8] was inactive.
On to `Cc1cc(Oc2cc(NC(=O)c3sc4ncn(Cc5ccccc5F)c(=O)c4c3C)cc([N+](=O)[O-])c2)ccc1Cl`, for which the growth inhibition is 24% in experiment [1] and 94% (active) in experiment [4]. For the same compound, the figures for the inhibition in experiment [2] and in experiment [3] were 2% and 3%, respectively. Also, the outcome in experiment [5], in experiment [6], in experiment [7] and in experiment [8] was inactive.
In the case of `CC(=O)c1ccc2c(c1)CCN(CCC1CCC(NC(=O)c3cc4ccccc4[nH]3)CC1)CC2` (stereo not given), the growth inhibition in experiment [1] is 47%; in experiment [4] it was 86% (active). Besides, the inhibition is 64% (active) in experiment [2] and 2% in experiment [3]. The result in experiment [5], in experiment [6], in experiment [7] and in experiment [8] was inactive.
In the case of `Cc1ccc(NC(=O)c2ccc3ncccc3c2)cc1OC1CCN(CCC(C)C)CC1`, the values for the growth inhibition in experiment [1] and in experiment [4] were 48% and 94% (active), respectively. The inhibition was 2% in experiment [2] and -4% in experiment [3]. Further, the outcome in experiment [5], in experiment [6], in experiment [7] and in experiment [8] was inactive.
In the case of `Cc1ccc(Oc2ncccc2C(=O)Nc2cccc3cccnc23)c(C)c1`, the values for the growth inhibition in experiment [1] and in experiment [4] were 76% (active) and 99% (active), respectively. In addition, the figures for the inhibition in experiment [2] and in experiment [3] were -13% and 0%, respectively. Besides, the outcome in experiment [5], in experiment [6], in experiment [7] and in experiment [8] was inactive.
In the case of `NC1=NCN(OCc2ccc(Cl)c(Cl)c2)C(N)=N1`, the growth inhibition in experiment [1] was 4%; in experiment [4] it was 95% (active). Moreover, the inhibition was 14% in experiment [2] and -3% in experiment [3]. Also, the outcome in experiment [5], in experiment [6], in experiment [7] and in experiment [8] was inactive.
On to `COc1ccc(-c2ccc(NC(=O)c3ccc(Cl)cc3)cc2)cc1CN1CCC(O)CC1`, for which the growth inhibition is 15% in experiment [1] and 89% (active) in experiment [4]. The inhibition is 20% in experiment [2] and 5% in experiment [3]. The outcome in experiment [5], in experiment [6], in experiment [7] and in experiment [8] was inactive.

For the origin of these results see PubChem BioAssay.
